MsrA act – activators of bovine methionine sulfoxide reductase A; actives 0.3% (n = 360,000); activation, % at 10.6 µM; AID 602163; purified bovine MsrA, absorbance read-out; in the data active = activation above about 7.5%;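 also: 0% = vehicle and 100% = reference activator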
MsrA inh – inhibits bovine methionine sulfoxide reductase A | purified bovine MsrA, absorbance read-out | inhibition, % at 15.5 µM | actives 0.75% (n = 360,000); in the data active = inhibition above about 4.5%;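 also: 0% = vehicle wells with enzyme and 100% = reference inhibitor wells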
rCAG binder – molecules binding r(CAG) RNA repeats | actives 1.3% (n = 370,000) | inhibition, % at 3 µM | r(CAG) RNA repeat, TO-PRO-1 dye displacement fluorescence | AID 651821;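 active = inhibition above the plate cutoff, the mean of all test compounds on that plate plus 3 SD, cut at about 35% in these data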;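 also: 0% = DMSO alone and 100% = 100 µM mitoxantrone as full dye displacement; higher means more dye released from RNA so lower well fluorescence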
HGIII-sPLA2 inh – Blocks human group III sPLA2 activity. AID 743126. actives 0.56% (n = 370,000). inhibition, % at 12.2 µM. QFRET BODIPY PC-A2 liposome hydrolysis, fluorescence;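 active = inhibition above mean plus 3 SD of compounds lying within the high and low control bounds, cut at about 19% in these data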;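 also: 0% = median of test compound wells and 100% = no enzyme DMSO wells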
Target sequence (Q9NZ20 whole entry, looked up): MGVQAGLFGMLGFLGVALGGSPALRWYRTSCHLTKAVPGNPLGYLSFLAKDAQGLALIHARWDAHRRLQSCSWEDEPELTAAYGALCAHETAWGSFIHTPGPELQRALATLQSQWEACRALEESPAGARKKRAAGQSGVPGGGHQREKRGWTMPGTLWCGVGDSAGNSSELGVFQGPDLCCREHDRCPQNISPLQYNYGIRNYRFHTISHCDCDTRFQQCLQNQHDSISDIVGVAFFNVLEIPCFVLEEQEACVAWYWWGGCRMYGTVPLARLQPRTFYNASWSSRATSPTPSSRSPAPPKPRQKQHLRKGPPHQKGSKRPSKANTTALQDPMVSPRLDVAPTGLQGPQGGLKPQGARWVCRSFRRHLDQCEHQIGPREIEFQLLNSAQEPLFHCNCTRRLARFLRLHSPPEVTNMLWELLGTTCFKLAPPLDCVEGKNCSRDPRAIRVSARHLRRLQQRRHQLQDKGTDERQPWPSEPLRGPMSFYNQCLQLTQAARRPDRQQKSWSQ
sPLA2 confirm – human GIII-sPLA2 inhibition, confirmation; shares compounds with HGIII-sPLA2 inh; recombinant hGIII-sPLA2, BODIPY PC-A2 QFRET fluorescence; inhibition, % at 12.2 µM; actives 34% (n = 2,000); AID 743280;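 active = mean inhibition across triplicates above the hit cutoff set in the earlier primary screen, cut at about 19% in these data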;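 also: 0% = enzyme with DMSO and 100% = DMSO wells lacking enzyme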
BODIPY interf – 535nm fluorescence interference, HGIII-sPLA2 counter-screen. shares compounds with HGIII-sPLA2 inh. BODIPY FL product fluorescence interference, QFRET. inhibition, % at 12.2 µM. actives 8.5% (n = 2,000). AID 743282;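 active = average inhibition above the solvent-only control mean plus 3 SD, cut at about 6% in these data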;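 also: 0% = DMSO with substrate plus product and 100% = DMSO with substrate alone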
535nm interf DR – 535nm optical interference dose response, HGIII-sPLA2 counter-screen. shares compounds with HGIII-sPLA2 inh. BODIPY FL product fluorescence interference, cell-free. IC50, µM. 240 tested, under 10 active;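 active = IC50 at or below 10 µM; inactive = IC50 above 10 µM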
An asterisk follows results filed as active; · = not tested or not shown. Shown are actives, neighbours in structure and some others; about 2.8% of the full set was active somewhere.

SMILES | MsrA act | MsrA inh | rCAG binder | HGIII-sPLA2 inh | sPLA2 confirm | BODIPY interf | others
CC1CN(Cc2ccccc2)c2ccccc2NC1=S (stereo not drawn) | -3 | 1 | 5 | 21* | 22* | 0
CCOC(=O)c1c(C)[nH]c(C(=O)CN2CCN(CC)CC2)c1C | -4 | 0 | -2 | -3 | · | ·
Cc1cc(C)n(-c2cc(C)c(C)cc2Br)n1 | -1 | 0 | -8 | 3 | · | ·
CC(C)NC(=S)N/N=C/c1cc(Br)ccc1O | -4 | 2 | 9 | 29* | 5 | 5
O=[N+]([O-])c1ccc(CC(Cl)c2ccccn2)cc1 (stereo not drawn) | -1 | -1 | 3 | -3 | · | ·
CC(C)(C)c1ccc(OCCCCCCN2CCNCC2)cc1 | -1 | 0 | 4 | 23* | -6 | -44
NC(c1csc(Nc2ncccn2)n1)C1CCCCC1 (stereo not drawn) | -4 | 2 | 12 | 23* | 3 | -13
Cc1cc(NC(=O)CSc2nnc(-c3ccncc3)n2-c2ccc(F)cc2)no1 | 1 | -1 | -2 | -2 | · | ·
COn1c(=O)c(-c2cccc(Br)c2)[n+]([O-])c2ccccc21 | -3 | 3 | -1 | 1 | · | ·
Nc1sc(-c2ccccc2)cc1C(=O)NCCN1CCOCC1 | · | 2 | 3 | 20* | 7 | -7
CCOc1cccc(C2NC(=S)NC(C)=C2C(=O)Nc2ccccc2)c1 (stereo not drawn) | -2 | 1 | 4 | 24* | 16 | -2
CNC(=O)c1c(O)c2cccc3c2n(c1=O)CCC3 | -1 | 0 | 4 | 1 | · | ·
Cc1cc2nc(C)c(=O)n(C)c2cc1C | -4 | 2 | -3 | 23* | 6 | -8
S=c1[nH]nc(COc2ccccc2)n1-c1ccc(Cl)cc1 | 2 | 1 | 1 | 22* | 33* | -1 | 535nm interf DR=>122
Cc1cc(N2CCOCC2)nc2ccc(NC(=S)NCCN(C)C)cc12 | -1 | 1 | -3 | -4 | · | ·
Cc1sc2ncnc(SCC(=O)N3CCCCC3)c2c1C | -2 | -1 | -7 | -2 | · | ·
Cc1ccc(CNC(=O)C2CCC(=O)N(CCCN3CCOCC3)C2)cc1 (stereo not drawn) | -2 | -1 | -2 | 3 | · | ·
CCCCc1nc(NCCNC(=O)c2ccccc2)c(C#N)c2c1CSC(C)(C)C2 | 0 | -1 | 2 | -7 | · | ·
Cc1ccccc1NS(=O)(=O)c1ccc(C(=O)N2CC(C)OC(C)C2)cc1 (stereo not drawn) | -8 | 1 | -6 | 5 | · | ·
C[C@@H]1CN([C@@H](C)CO)C(=O)c2cc(NS(C)(=O)=O)ccc2O[C@@H]1CN(C)Cc1ccc(C(F)(F)F)cc1 | -10 | 1 | -1 | -2 | · | ·
COc1ccccc1NC(=O)c1ccccc1C(=O)O | 0 | 1 | -4 | 8 | · | ·
Cc1cc(C)n(C(=O)c2ccc(C)o2)n1 | -9 | -1 | -1 | 2 | · | ·
CC1=CC(=O)Nc2cncnc2N1 | -2 | -1 | 4 | 2 | · | ·
Cc1cc(C(=O)CN2CCC(C)CC2)c(C)n1-c1ccccc1F | 1 | 0 | 0 | 19* | 4 | -22
NNC(=O)COc1ccccc1F | 0 | -1 | 1 | -3 | · | ·
SMILES | MsrA act | MsrA inh | rCAG binder | HGIII-sPLA2 inh | sPLA2 confirm | BODIPY interf | others
O=C(Nc1nc(-c2ccccn2)cs1)c1ccc(Cl)s1 | 1 | -1 | 4 | 27* | 24* | -3
CC1(C)Cc2nc3sc(C(=O)NCCCO)c(N)c3cc2CO1 | 0 | 0 | -3 | 21* | -1 | -4
CCCCCCCCNC(CO)(CO)CO | -1 | -1 | 0 | -2 | · | ·
FC(F)(F)c1ccccc1CN1CCCc2nc(-c3ccc(Br)cc3)ccc21 | · | 1 | 7 | 22* | 14 | 4
O=c1cc(CSc2ccccc2)[nH]c2ccccc12 | -1 | 0 | 1 | -1 | · | ·
COc1ccc(C2/C(=C(/O)c3ccc4c(c3)CC(C)O4)C(=O)C(=O)N2CCN2CCOCC2)cc1OC (stereo not drawn) | -3 | 3 | 1 | 4 | · | ·
O=C(O)c1cccc(Nc2ccc3nonc3c2[N+](=O)[O-])c1 | -2 | 0 | 2 | 20* | 2 | -6
Cc1cc2c(=Cc3ccc(N(C)C)cc3)c3ccccc3n2[n+]1C | 4 | 1 | 9 | 18 | · | ·
COc1ccc(NC(=O)c2ccccc2NC(=O)c2ccccc2C(=O)O)c(OC)c1 | -3 | 1 | -2 | 22* | 0 | -1
COc1ccc(NC(=S)NNC(=O)CNc2ccc(Cl)cc2)cc1 | -2 | 0 | 3 | 29* | 35* | 7.4*
CCOC(=O)[C@H]1[C@H]2COc3ccccc3[C@@H]2N2C(=O)c3cc(OC)ccc3NC(=O)[C@@]12C | -6 | 0 | 1 | -6 | · | ·
Cc1c(C(=O)NNC(=S)NCc2ccc(Cl)cc2)oc2ccccc12 | -3 | 1 | 31 | 24* | 14 | 16*
CCCCNC(=S)NNC(=O)c1nn(C)cc1Cl | 5 | 0 | 3 | 23* | 27* | -1
CC(N)c1csc(Nc2ccc(C(=O)c3ccccc3)cc2)n1 (stereo not drawn) | -2 | 4 | 10 | 20* | 12 | -18
CCCCOC(=O)Cn1c(=O)c2c(nc3n2CCCCN3c2ccc(C)cc2)n(C)c1=O | -3 | -1 | -4 | 5 | · | ·
FC(F)(F)c1ccccc1CN1CCCc2nc(-c3ccccc3)ccc21 | · | 1 | 4 | 27* | 6 | -1
COc1cccc(/C=C2/SC(=S)N(CC(=O)NNC(=O)c3ccccc3O)C2=O)c1 | -1 | 1 | 17 | 23* | 22* | -8
Cc1onc(-c2ccccc2)c1-c1n[nH]c(=S)n1-c1ccc(C(=O)O)cc1 | 4 | 0 | 3 | 4 | · | ·
CCc1noc(C)c1C(=O)Nc1nc2c(F)cc(F)cc2s1 | -5 | 0 | 7 | -4 | · | ·
Cc1nn(C)c(-c2n[nH]c(=S)n2-c2ccccc2)c1Cl | 7 | 0 | 3 | 26* | 24* | -3
Cc1ccc2c(c1)c(C)c(C)n2CC(O)CN1CCCCC1C (stereo not drawn) | 2 | 0 | 4 | 22* | 20* | -19
O=C(Cc1ccccc1)NNC(=S)NC(=O)c1cccs1 | 3 | 2 | 0 | 21* | 35* | -5 | 535nm interf DR=>122
Cc1cccc(OCCN2C(=O)C(=O)c3cc(C)ccc32)c1 | -2 | 2 | -1 | 24* | 21* | -1
COC(=O)CNC(=O)c1ccccc1 | -1 | 0 | 2 | 6 | · | ·
COC(=O)c1sc(-c2ccccc2)cc1NC(=O)C1CC1 | -5 | 1 | 0 | 1 | · | ·
COc1ccc(CCNC(=O)c2ccccc2C(=O)NCCc2ccc(OC)cc2)cc1 | -2 | 1 | -9 | 5 | · | ·
CCC(CC)C(=O)NCCCN1CCOCC1 | -5 | -1 | -1 | 1 | · | ·
Cn1cccc1C(=O)Nc1nc(-c2ccccn2)cs1 | -4 | 0 | 4 | -2 | · | ·
CC(C)(Oc1ccc(Cl)cc1)C(=O)NC1CC1 | -3 | 1 | -6 | 21* | -3 | -2

Screening results deposited in PubChem by The Scripps Research Institute Molecular Screening Center.
